“And” between values parts separate entries of the source, which are not always exact repeats. Identical values can stand only once. Records with an inconclusive call do not appear. The source made the active and inactive calls. Unless noted, the call rests on the fitted dose curve.
Assays:
[1] = Nuclear factor erythroid 2-related factor 2/antioxidant responsive element (Nrf2/ARE) small molecule agonists: qHTS cell viability counter screen in human keratinocytes (AID 1919968; active means well fitted curve in the direction sought with a large enough effect in the repeat runs; an effect the other way counts as inactive or inconclusive; further: nearly all actives have a fitted effect of over 55% in size; further: potency means the concentration at half of the fitted maximal effect)
Method in brief: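 HaCaT ARE reporter line, 1,500 cells/well; 5 h settle, 37 C/5% CO2; cpd in DMSO pinned; 23 h exposure; CellTiter-Fluor, 1 h; fluorescence.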

[2] = Nuclear factor erythroid 2-related factor 2/antioxidant responsive element (Nrf2/ARE) small molecule agonists: luciferase reporter gene qHTS assay in human keratinocytes (AID 1919969); further: nearly all actives have a fitted effect of over 35% in size; further: potency means the concentration at half of the fitted maximal effect
[3] = target: Gonadotropin-releasing hormone receptor (Homo sapiens) (UniProt P30968); assay: Human gonadotropin-releasing hormone receptor (GnRHR) small molecule agonists, calcium flux assay in GnRHR-HEK293 cells (AID 1920063); further: nearly all actives have a fitted effect of over 35% in size
Method in brief: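 GnRHR-HEK293, 1500 cells/well, 18 h 37 C/5% CO2; Ca dye 1 h 37 C; cpd pinned (DMSO), agonist mode; kinetic FL 480/540, 3 min, 1 s reads; 15 conc, n=3.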

[4] = target: KiSS-1 receptor (Homo sapiens) (UniProt Q969F8); assay: Human kisspeptin (KISS1R) small molecule agonists, calcium flux assay in KISS1R-HEK293 cells (AID 1920064; active means well fitted curve in the direction sought with a large enough effect in the repeat runs; an effect the other way counts as inactive or inconclusive)
Method in brief: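 Stable human KISS1R HEK293 line; 18 h plating, 37 C/5% CO2; calcium dye 1 h 37 C; compound pin transfer; kinetic fluorescence Ex/Em 480/540, 3 min.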

[5] = G protein-coupled receptor (GPCR) small molecule agonists, calcium flux assay: HEK293 wild type cell line counter screen (AID 1920065)
Method in brief: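 Kinetic fluorescence at Ex/Em 480/540, recorded every second over 3 min, served as the read-out after compound addition. Each compound was tested at 15 concentrations in triplicate on cells pre-loaded with calcium dye for 1 h.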

[6] = p53 small molecule agonists, cell-based qHTS assay with human liver microsomes (AID 1963577);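 further: p53 response element beta-lactamase reporter cells with liver microsomes plus NADPH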
Method in brief: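 HLM-supplemented p53RE-bla reporter assay: 16 h compound exposure at 37 C, microsomes and NADPH each 0.5 mg/mL final, read by fluorescence intensity.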

[7] = p53 small molecule agonists, cell-based qHTS assay with rat liver microsomes (AID 1963578)
Method in brief: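 Quantitative HTS of the Tox21 10K library: p53RE-bla cells, rat liver microsomes plus NADPH at 0.5 mg/mL final each, 16 h at 37 C, beta-lactamase fluorescence detection.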

[8] = p53 small molecule agonists, cell-based qHTS assay with human liver microsomes: qHTS cell viability counter screen (AID 1963579); further: nearly all actives have a fitted effect of over 45% in size; further: potency means the concentration at half of the fitted maximal effect
Method in brief: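 Viability of p53RE-bla cells is measured as CellTiter-Glo luminescence following a 16 h, 37 C incubation with compound, liver microsomes from human donors and NADPH.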

[9] = p53 small molecule agonists, cell-based qHTS assay with rat liver microsomes: qHTS cell viability counter screen (AID 1963580); further: nearly all actives have a fitted effect of over 45% in size; further: potency means the concentration at half of the fitted maximal effect
Method in brief: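 p53RE-bla HCT-116 cells (4,000/well) rested 5 h at 37 C, then given Tox21 compounds in DMSO with rat liver microsomes (0.5 mg/mL final) plus NADPH (0.5 mg/mL final) for 16 h at 37 C. Viability read by CellTiter-Glo luminescence after 30 min at room temperature.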

[10] = p53 small molecule agonists, cell-based qHTS assay (AID 1963582; active means well fitted activation curve with a large enough effect in the signal ratio in the repeat runs, not every such curve was filed as active; the % refers to the signal ratio; further: potency means the concentration at half of the fitted maximal effect)
Method in brief: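 Reporter line: p53RE-bla. Pre-incubation 5 h, 37 C, 5% CO2; compound (DMSO, pin tool) 16 h, 37 C; B/G FRET substrate 2 h RT; fluorescence intensity read.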

[11] = target: 5-hydroxytryptamine receptor 2A (Homo sapiens) (UniProt P28223); assay: 5-hydroxytryptamine receptor 2A (HTR2A) small molecule antagonists, cell-based qHTS assay (AID 1963586); further: nearly all actives have a fitted effect of over 45% in size
Method in brief: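 Antagonist-mode intracellular calcium assay: DOI (4 nM) added after 5 min compound pre-incubation at room temperature to dye-loaded HTR2A-CHO cells. Fluorescence followed for 3 min, sampled every second.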

[12] = target: 5-hydroxytryptamine receptor 2A (Homo sapiens) (UniProt P28223); assay: 5-hydroxytryptamine receptor 2A (HTR2A) small molecule agonists, cell-based qHTS assay (AID 1963587); further: nearly all actives have a fitted effect of over 30% in size
Method in brief: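 HTR2A-CHO cells, plated 18 h at 37 C/5% CO2, dye-loaded 1 h at 37 C; compounds in DMSO added by pin tool (agonist mode). Intracellular calcium flux read as kinetic fluorescence on FDSS over 2 min at 1 s intervals.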

[13] = target: Muscarinic acetylcholine receptor M1 (Homo sapiens) (UniProt P11229); assay: Cholinergic receptor muscarinic 1 (CHRM1) small molecule antagonists, cell-based qHTS assay (AID 1963588); further: nearly all actives have a fitted effect of over 40% in size
Method in brief: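 CHRM1-CHO calcium-flux assay, antagonist mode. Cells were seeded 18 h, dye-loaded 1 h at 37 C and given compound for 5 min at RT, then acetylcholine was added at 50nM. FDSS fluorescence was read 3 min; 15 concentrations, three runs.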

[14] = target: Muscarinic acetylcholine receptor M1 (Homo sapiens) (UniProt P11229); assay: Cholinergic receptor muscarinic 1 (CHRM1) small molecule agonists, cell-based qHTS assay (AID 1963589); further: nearly all actives have a fitted effect of over 35% in size
Method in brief: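 Human M1 in stable CHO line; 18 h plating, 1 h dye load 37 C; cpd added (agonist mode); Ca2+ fluorescence kinetic read, 1 s intervals; 15 conc, 3 runs.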

[15] = cAMP Responsive Elements (CRE) small molecule agonists, cell-based qHTS assay (AID 1963590)
Method in brief: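 HEK 293T CRE-bla, 2,000 cells/well, 18 h preincubation 37 C/5% CO2; cpds (DMSO) pinned, 3 h; LiveBLAzer B/G FRET substrate, 2 h RT.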

[16] = cAMP Responsive Elements (CRE) small molecule antagonists, cell-based qHTS assay (AID 1963591; active means well fitted inhibition curve with a large enough effect in the signal ratio in the repeat runs, not every such curve was filed as active; the % refers to the signal ratio)
Method in brief: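 Beta-lactamase reporter read by FRET substrate (LiveBLAzer B/G) after 2 h at room temperature. CRE-bla HEK293T cells had received compound plus 0.25 uM (final) NKH477 for 3 h at 37 °C.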

[17] = target: Beta-2 adrenergic receptor (Homo sapiens) (UniProt P07550); assay: Adrenergic beta2 receptor (ADRB2) small molecule antagonists, cell-based qHTS assay (AID 1963592); further: series mostly up to about 92 µM; nearly all actives have a fitted effect of over 50% in size
Method in brief: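 Cells (CHO, stable ADRB2 overexpression) incubated 18-20hr at 37C; compounds added from DMSO; agonist mix (1nM isoproterenol, 100uM IBMX, 25uM Ro-20-1724) added; 0.5hr RT; d2-cAMP and anti-cAMP-cryptate added; 1hr RT; 665/615 nm read.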

[18] = target: D(2) dopamine receptor (Homo sapiens) (UniProt P14416); assay: Dopamine D2 receptor (DRD2) small molecule agonists, cell-based qHTS assay (AID 1963594); further: nearly all actives have a fitted effect of over 35% in size
Method in brief: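 HEK293 cells stably expressing DRD2 were cultured 24 h at 37 C, then given Ro20-1724 (0.1 mM final) and compounds for 10 min at room temperature. NKH477 (200nM) was then added for 30 min. cAMP was read by HTRF.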

[19] = target: D(2) dopamine receptor (Homo sapiens) (UniProt P14416); assay: Dopamine D2 receptor (DRD2) small molecule antagonists, cell-based qHTS assay (AID 1963595; active means well fitted inhibition curve with a large enough effect in the signal ratio in the repeat runs, with a control signal flat; the % refers to the signal ratio)
Method in brief: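 HEK293 cells stably expressing DRD2 were preincubated with 0.1 mM Ro20-1724, then with compound for 10 min at room temperature. Cells were stimulated with 200 nM NKH477 plus 12 nM quinpirole for 30 min, and cAMP was read by HTRF.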

[20] = p53 small molecule agonists, cell-based qHTS assay: qHTS cell viability counter screen (AID 1963581); further: nearly all actives have a fitted effect of over 45% in size; further: potency means the concentration at half of the fitted maximal effect
Method in brief: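 HCT-116 p53RE-bla cells, 4,000/well, plated 5 h before compound pin transfer; 16 h at 37 C; bla substrate 2 h RT; then CellTiter-Glo, 30 min RT, luminescence.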

Measured: Potency

Muscarinic acetylcholine receptor M1 (Homo sapiens), sequence (P11229 whole entry, looked up): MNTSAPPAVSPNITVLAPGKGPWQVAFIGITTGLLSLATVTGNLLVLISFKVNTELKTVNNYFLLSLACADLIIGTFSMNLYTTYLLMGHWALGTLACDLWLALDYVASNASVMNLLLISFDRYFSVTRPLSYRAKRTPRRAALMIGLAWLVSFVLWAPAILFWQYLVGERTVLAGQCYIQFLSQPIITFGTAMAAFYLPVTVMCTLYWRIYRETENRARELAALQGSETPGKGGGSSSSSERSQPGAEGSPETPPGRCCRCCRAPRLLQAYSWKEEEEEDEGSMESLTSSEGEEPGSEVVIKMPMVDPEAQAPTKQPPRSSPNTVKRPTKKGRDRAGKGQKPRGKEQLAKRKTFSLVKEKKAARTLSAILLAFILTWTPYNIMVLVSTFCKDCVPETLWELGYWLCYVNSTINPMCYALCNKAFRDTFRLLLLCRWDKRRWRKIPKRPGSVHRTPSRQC
Beta-2 adrenergic receptor (Homo sapiens), sequence (P07550 whole entry, looked up): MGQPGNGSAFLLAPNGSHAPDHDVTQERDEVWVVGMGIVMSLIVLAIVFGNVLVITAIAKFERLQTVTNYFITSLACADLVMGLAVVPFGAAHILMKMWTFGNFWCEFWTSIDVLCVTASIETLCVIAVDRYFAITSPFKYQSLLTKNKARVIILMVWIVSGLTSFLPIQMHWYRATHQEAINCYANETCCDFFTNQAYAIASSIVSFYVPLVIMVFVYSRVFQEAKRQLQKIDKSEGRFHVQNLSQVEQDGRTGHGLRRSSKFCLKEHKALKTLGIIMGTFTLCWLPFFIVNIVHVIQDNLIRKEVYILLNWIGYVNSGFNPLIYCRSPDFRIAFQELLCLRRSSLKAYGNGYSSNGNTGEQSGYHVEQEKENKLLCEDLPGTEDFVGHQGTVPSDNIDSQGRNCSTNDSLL
Gonadotropin-releasing hormone receptor (Homo sapiens), sequence (P30968 whole entry, looked up): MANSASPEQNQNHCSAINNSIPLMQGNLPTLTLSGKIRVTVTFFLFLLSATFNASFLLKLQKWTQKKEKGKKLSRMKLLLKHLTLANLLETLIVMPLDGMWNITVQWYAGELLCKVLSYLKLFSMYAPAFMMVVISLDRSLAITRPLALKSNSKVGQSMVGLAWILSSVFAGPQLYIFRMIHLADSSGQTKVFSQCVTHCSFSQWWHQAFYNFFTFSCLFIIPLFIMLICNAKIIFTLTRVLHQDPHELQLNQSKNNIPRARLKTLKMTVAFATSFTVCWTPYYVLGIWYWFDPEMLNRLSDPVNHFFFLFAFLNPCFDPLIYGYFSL
D(2) dopamine receptor (Homo sapiens), sequence (P14416 whole entry, looked up): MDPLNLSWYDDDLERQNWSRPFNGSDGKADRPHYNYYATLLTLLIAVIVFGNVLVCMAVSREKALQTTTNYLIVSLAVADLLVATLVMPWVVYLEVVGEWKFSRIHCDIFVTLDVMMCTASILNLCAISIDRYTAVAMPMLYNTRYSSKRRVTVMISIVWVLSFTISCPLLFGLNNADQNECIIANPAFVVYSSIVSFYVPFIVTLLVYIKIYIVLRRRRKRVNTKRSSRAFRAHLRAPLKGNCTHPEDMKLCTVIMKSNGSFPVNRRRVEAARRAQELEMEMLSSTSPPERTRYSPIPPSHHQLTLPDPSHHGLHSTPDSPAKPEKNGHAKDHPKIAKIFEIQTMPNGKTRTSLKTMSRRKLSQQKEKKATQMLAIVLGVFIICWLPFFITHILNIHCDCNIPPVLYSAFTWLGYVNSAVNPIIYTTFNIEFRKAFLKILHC
KiSS-1 receptor (Homo sapiens), sequence (Q969F8 whole entry, looked up): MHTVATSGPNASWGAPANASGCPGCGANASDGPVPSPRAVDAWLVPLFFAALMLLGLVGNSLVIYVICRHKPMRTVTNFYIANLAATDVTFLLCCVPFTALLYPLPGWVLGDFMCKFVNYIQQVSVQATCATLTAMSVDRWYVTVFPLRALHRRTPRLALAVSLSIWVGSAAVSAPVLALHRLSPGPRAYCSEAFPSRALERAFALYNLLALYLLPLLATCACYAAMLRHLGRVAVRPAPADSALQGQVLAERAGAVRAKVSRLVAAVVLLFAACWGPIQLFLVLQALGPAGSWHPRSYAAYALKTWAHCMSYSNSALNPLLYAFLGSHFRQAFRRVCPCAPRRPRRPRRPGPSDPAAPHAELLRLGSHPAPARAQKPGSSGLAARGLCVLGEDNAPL
5-hydroxytryptamine receptor 2A (Homo sapiens), sequence (P28223 whole entry, looked up): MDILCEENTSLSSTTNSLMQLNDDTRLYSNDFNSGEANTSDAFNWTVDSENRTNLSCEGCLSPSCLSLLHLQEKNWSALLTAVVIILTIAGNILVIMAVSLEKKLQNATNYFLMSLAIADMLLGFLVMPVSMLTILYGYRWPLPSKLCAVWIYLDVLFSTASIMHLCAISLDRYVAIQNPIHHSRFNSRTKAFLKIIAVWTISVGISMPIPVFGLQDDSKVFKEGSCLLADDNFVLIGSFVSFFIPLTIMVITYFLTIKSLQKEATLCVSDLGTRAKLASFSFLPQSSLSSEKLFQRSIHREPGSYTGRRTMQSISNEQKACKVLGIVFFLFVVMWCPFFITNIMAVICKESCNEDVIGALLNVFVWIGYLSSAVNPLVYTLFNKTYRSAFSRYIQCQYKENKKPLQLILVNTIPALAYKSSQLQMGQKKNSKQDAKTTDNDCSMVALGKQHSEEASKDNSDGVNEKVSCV

COc1nc(C)nc(NC(=O)NS(=O)(=O)c2ccccc2Cl)n1
not listed: [19] | [20]
inactive: all other assays above

CCc1cc(C)cc(CC)c1-c1c(OC(=O)C(C)(C)C)n2n(c1=O)CCOCC2
not listed: [20]
inactive: all other assays above

O=[N+]([O-])c1ccc(Cl)c([N+](=O)[O-])c1
active: [1] 24.7 µM and 43.3 µM | [2] 15.6 µM | [8] 36.9 µM and 40.8 µM | [9] 40.8 µM | [20] 26.1 µM
not listed: [10] | [15] | [16] | [17]
inactive: all other assays above

CCCCNC(=O)n1c(NC(=O)OC)nc2ccccc21
active: [2] 54.2 µM | [10] 10.2 µM
not listed: [20]
inactive: all other assays above

Nc1cc(Cl)cc(C(=O)O)c1Cl
not listed: [10] | [11] | [14] | [15]
inactive: all other assays above

COC(=O)c1ccc(CBr)cc1
active: [2] 6.19 µM
not listed: [15] | [18] | [20]
inactive: all other assays above

O=C(O)COc1ccccc1
not listed: [9] | [18]
inactive: all other assays above
